Screening data (PubChem BioAssay)
Rows were chosen to be rich in hits. Some 6.8% of all compounds tested hit in one or more screens of this group.
NADH enzymes: inhibitors of enzymes used to reach an NAD/NADH endpoint. coupled PK/LDH NADH assays, four targets. IC50, µM (doses to about 10 µM). 65,000 tested, 0.02% active. AID 774;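 active means single-dose screening hits from any of four coupled enzyme assays that gave an IC50 when retested across doses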;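 further: the DPM-DC format reads NADH fluorescence rather than 340 nm absorbance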
MK inhibit: inhibitors of Streptococcus pneumoniae mevalonate kinase. 65,000 tested, 0.48% active. inhibition, % at 10 µM. purified MK, PK/LDH-coupled NADH absorbance 340 nm;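 active means ranked among the strongest by inhibition in the single 10 µM screen, a fixed top-ranked set picked for dose follow-up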
Spn DPM-DC inh: inhibitors of Streptococcus pneumoniae diphosphomevalonate decarboxylase; 65,000 tested, 0.49% active; purified DPM-DC, PK/LDH coupled NADH fluorescence; calls only at 10 µM;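 active means the 320 compounds with the highest percent inhibition in the single-dose primary screen, excluding strongly autofluorescent ones, cut at about 32% in these data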;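 further: kinetic rate of NADH fluorescence loss reporting ADP formed by the decarboxylase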
A340 absorber: absorbance at 340 nm | fold change at 10 µM | AID 708 | 65,000 tested, under 10 active | compound absorbance at 340 nm, fold over control;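 active means at 10 µM dose, initial 340 nm absorbance at least 2 fold that of control wells; inactive means change under 2 fold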;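 further: initial absorbance extrapolated from kinetic A340 decline of NADH oxidation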
Fluor 339 460: intrinsic fluorescence of library compounds, ex339/em460 – biochemical, MLSMR library, data from DPM-DC assay, artefact control, profiling panel | compound autofluorescence, ex339/em460 nm, NADH buffer; hits give high values; 1 = no-compound wells, NADH background | fluorescence fold increase at 10 µM | 65,000 tested, 5.5% active;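 active means at 10 µM, mean starting fluorescence two-fold or more over control wells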;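 further: signal is the first read of a kinetic run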
PMK inhibit: inhibitors of Streptococcus pneumoniae phosphomevalonate kinase; purified PMK, PK/LDH-coupled NADH absorbance 340 nm; inhibition, % at 10 µM; 65,000 tested, 0.49% active; AID 539;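 active means top-ranked compounds by inhibition in the single 10 µM screen, taking a fixed number of the strongest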
Hits are given with their value; - = inactive; . = not tested or not shown; + = active, no number.

SMILES | NADH enzymes | MK inhibit | Spn DPM-DC inh | A340 absorber | Fluor 339 460 | PMK inhibit
c1ccc2nc(N3CCOCC3)c(N3CCOCC3)nc2c1 | - | - | - | - | - | -
N=c1n(CCN2CCOCC2)c2ccccc2n1CC(=O)c1ccc(Cl)c(Cl)c1 | - | - | - | - | - | 26.0
COC(=O)c1cc(NCc2ccccc2F)ccc1N1CCOCC1 | - | - | - | - | - | -
CCn1c2ccccc2c2nc3ccccc3nc21 | - | - | . | - | - | -
COC(=O)c1c(C)nc(C)c2c(=O)oc3ccccc3c12 | - | - | - | - | - | -
CCn1c2ccccc2c2cc(/C=N/n3cnnc3)ccc21 | - | - | . | - | 5 | -
CC(C)Oc1ccc2c3c(c(=O)oc2c1)CCC3 | - | - | . | - | 2.1 | -
Fc1ccc2[nH]c3c(N4CCN(c5ccccc5)CC4)ncnc3c2c1 | - | - | - | - | - | -
COC(=O)C(NC(=O)c1ccccc1)=C1C=C(C)OC(C)=C1 | - | - | - | - | - | 29
COc1cc(OC)c(C2C(C(=O)N3CCOCC3)=C(C)NC3=C2C(=O)CC(C)(C)C3)cc1OC (centres undefined) | - | - | - | - | - | -
Cc1cnn(C(=O)c2oc3ccccc3c2C)c1 | - | - | - | - | - | -
CCOC(=O)C1CCCN(Cc2ccc(O)c(OC)c2)C1 (centres undefined) | - | - | - | - | - | -
CCN(CC)S(=O)(=O)c1cccc2c(N(C)C)cccc12 | - | - | - | - | - | -
COc1cc(OC)c(C2CC(=O)N3CN(c4ccccc4)CSC3=C2C#N)cc1OC (centres undefined) | - | 64.0 | - | - | - | -
CCCCn1c(N)c(N(CCC(C)C)C(=O)CSc2nnc(C)s2)c(=O)[nH]c1=O | - | - | - | - | - | -
COc1cc2c(cc1OC)CN(C(=O)CSc1nnc3scc(-c4ccccc4)n13)CC2 | - | - | + | - | - | -
COc1ccc(C(=O)Nn2cnc3scc(-c4cccs4)c3c2=O)c(O)c1 | - | - | - | - | - | -
CNc1oc(-c2ccc(Cl)cc2)nc1C#N | - | - | . | - | 2.38 | -
CCN(CCO)Cc1cc(=O)oc2c(C)c(C)ccc12 | - | - | - | - | - | -
COCCCNc1oc(-c2ccccc2F)nc1C#N | - | - | . | - | 2.1 | -
Nc1nnc(-c2ccncc2)s1 | - | - | . | - | 3.88 | -
COC(=O)c1[nH]c2ccc(C)cc2c1NC(=O)CN1CCc2cc(OC)c(OC)cc2C1 | - | - | - | - | 2.18 | -
CCOC(=O)N1CCC(NC(=O)c2cn(-c3ccc(OC)cc3)c(=O)c3ccccc23)CC1 | - | - | - | - | - | -
C[C@@H](NC(=O)c1coc(=O)c(Br)c1)c1ccccc1 | - | - | - | - | - | -
OCC1CCCN(Cc2ccc(-c3ccccc3)cc2)C1 (centres undefined) | - | 41.0 | - | - | - | -
SMILES | NADH enzymes | MK inhibit | Spn DPM-DC inh | A340 absorber | Fluor 339 460 | PMK inhibit
C=CCn1c(N)c(C(=O)OC(C)(C)C)c2nc3ccccc3nc21 | - | - | . | - | 2.48 | -
CC1(C)CC(c2csc(N)n2)CCO1 (centres undefined) | - | - | - | - | - | -
COc1cc(NC(=O)c2cc3c(C)nc4ccccc4c3o2)cc(OC)c1OC | - | - | - | - | - | -
COc1cccc(NC(=O)CSc2nnc(-c3cc(-c4ccccn4)nc4ccccc34)o2)c1 | - | - | - | - | - | -
CCOc1ccc(-c2nc(C#N)c(N3CCN(C)CC3)o2)cc1 | - | - | . | - | 2.9 | -
CCCCN(C)C(=O)c1c[nH]c2ccc(S(=O)(=O)N3CCOCC3)cc2c1=O | - | - | . | - | 2.2 | -
Cc1cccc(C(=O)Nc2cc(=O)n(C)c(=O)n2C)c1 | - | - | + | - | - | -
CCOC(=O)c1ccc(Oc2c(C)oc3c(CN4CCN(C)CC4)c(O)ccc3c2=O)cc1 | - | - | . | - | 3.9 | -
Cc1c(C(=O)NC2CC2)oc2ccc(S(=O)(=O)N3CCCCCC3)cc12 | - | - | + | - | - | -
CCc1nc2oc3cc(OC)ccc3c(=O)c2c(=O)n1Cc1ccco1 | - | - | - | - | - | -
CCOC(=O)C1CCCN(Cc2ccc(OC)cc2OC)C1 (centres undefined) | - | 49.0 | - | - | - | -
Nc1c(C(=O)NC2CCCC2)sc2nc(-c3cccs3)ccc12 | - | - | + | - | 2.75 | -
CCOC(=O)N1CCN(C(=O)C2CCCN(S(=O)(=O)c3cccnc3)C2)CC1 (centres undefined) | - | - | - | - | - | -
COc1ccc(N2CCN(C(=O)CCNS(=O)(=O)c3ccc4c(c3)CCC(=O)N4)CC2)cc1 | - | - | - | - | 2.1 | -
COC(=O)CCCCCNc1ccc(C(=O)OC)cc1N | - | - | - | - | - | -
N#Cc1c(-c2ccco2)nc(NCC2CCCO2)[nH]c1=O (centres undefined) | - | - | - | - | - | -
O=C(c1ccco1)N1CCN(C(=O)c2cnn3c(C(F)(F)F)cc(-c4cccs4)nc23)CC1 | - | - | . | - | 3.6 | -
COc1ccc(-c2nc3ccccc3c(=O)n2CCCN2CCOCC2)cc1 | - | - | - | - | - | -
CCn1c(=N)c(C(=O)NC)cc2c(=O)n3cccc(C)c3nc21 | - | - | . | - | 3.9 | -
CCOc1ccc2nc(NCCNC(=O)CC)c(C#N)cc2c1 | - | - | . | - | 3.8 | -
O=C(O)c1cc(-c2cccs2)nc2cc3c(cc12)OCCO3 | - | - | . | - | 2.1 | -
CC1CCc2nc(N)c(C#N)c(-c3ccncc3)c2C1 (centres undefined) | - | - | . | - | 3.75 | -
Cc1ccc2cc3cc(C(=O)N4CCN(C(=O)c5ccco5)CC4)sc3nc2c1 | - | - | - | - | - | -
c1ccc2c(c1)nc(N1CCOCC1)c1c3ccccc3[nH]c21 | - | - | . | - | 3.6 | -
O=C(O)CN1C(=O)c2cccc(Oc3ccc(Cl)cc3)c2C1=O | - | - | - | - | - | -
SMILES | NADH enzymes | MK inhibit | Spn DPM-DC inh | A340 absorber | Fluor 339 460 | PMK inhibit
CCc1cc2c(=O)c(-c3nc4ccccc4[nH]3)coc2c(CN2CCC(C)CC2)c1O | - | - | - | - | - | -
COc1cc2nc3c4ccccc4n(CC#N)c3nc2cc1OC | - | - | . | - | 3.81 | -
CC(C)C(=O)Nc1cc2c(cc1C(=O)c1ccccc1)OCCO2 | - | - | - | - | - | -
O=c1oc2cc(O)ccc2c2c1CCCC2 | - | - | . | - | 2.1 | -
CCS(=O)(=O)N1CCC(C(=O)NCCc2ccccc2)CC1 | - | - | - | - | - | 25
Cc1cccc(N(CC(=O)NC2CCCCC2)C(=O)c2c(C)noc2C)c1 | - | - | - | - | - | -
CC1(C)CC(=O)C2=C(C1)NC(=O)CC2c1cccc(F)c1 (centres undefined) | - | - | - | - | - | -
N=c1c(C(=O)NC2CCCC2)cc2c(=O)n3ccccc3nc2n1C1CCCC1 | - | - | . | - | 5.21 | -
